# Measurements from PubChem BioAssay (NCI).
# About 83,000 compounds went through this panel and 20% of them were active in at least one assay; those are over-represented in the sample as a whole.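 Plates (96-well) were seeded with cells, treated with compound at one concentration, and incubated for 48 hours before percent growth was determined.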 A number with no mark means an inactive call. The source made the active and inactive calls. How the source made its calls: active means growth percent below 10; inactive means the rest.
# Assays:
# Assay in all cases: NCI-60 one-dose screen, 48 h (100 = growth as untreated, 0 = no growth, -100 = all killed)
# Conditions in all cases: 10 µM unless noted
# [1] = system: NCI-H23 lung
# [2] = system: NCI-H226 lung
# [3] = system: NCI-H322M lung
# [4] = system: HOP-62 NSCLC
# [5] = system: NCI-H460 lung
# [6] = system: HOP-92 NSCLC
# [7] = system: NCI-H522 lung
# [8] = system: A549/ATCC NSCLC
# [9] = system: 786-0 renal
# [10] = system: COLO 205 colon
SMILES,growth [1],growth [2],growth [3],growth [4],growth [5],growth [6],growth [7],growth [8],growth [9],growth [10]
CC/C(=C(/c1ccc(Cl)cc1)c1ccc(OCCN2CCCCCC2)cc1)c1ccccc1,77.5%,97.6%,107%,103%,56.4%,80.3%,89.6%,59.5%,85.2%,37%
C=CN(C(=O)N1CCN(c2cc3c(cc2F)c(=O)c(C(=O)O)cn3C2CC2)CC1)c1nc(-c2ccc(C)cc2)cs1,13.4%,35.4%,20.8%,17.9%,9.77% (active),-10.4% (active),5.65% (active),15.7%,22.8%,16.7%
Cn1cc(-c2csc(-c3cn(CCO)c4ccc(F)cc34)n2)c2cccnc21,74.1%,76%,79.1%,52.6%,27%,64.8%,10%,49.8%,73.3%,46%
CCCN1C2CCC1/C(=C\c1ccc(OC)cc1)C(=O)/C2=C/c1ccc(OC)cc1,67.5%,71.5%,92%,89.1%,76.9%,58.1%,51.2%,72.6%,85.2%,76%
COc1cc(NC(=O)c2cncnc2Nc2ccc3c(ccn3Cc3cccc(F)c3)c2)cc(OC)c1,79.1%,80.3%,84.1%,52.7%,45.9%,83.4%,44.3%,40.4%,81.1%,61.3%
C=C(CNCCc1ccc(O)cc1)[C@@H]1CC[C@]2(CO)CC[C@]3(C)[C@H](CC[C@@H]4[C@@]5(C)CCC(N)C(C)(C)[C@@H]5CC[C@]43C)[C@@H]12 (stereo not given in full),-66.5% (active),87.6%,-53.7% (active),-74.7% (active),-86.7% (active),-78.8% (active),-64.8% (active),-66.6% (active),-87.3% (active),-72.2% (active)
CCOC(=O)c1c(Nc2nc3ccccc3s2)sc2c1CCC(=O)C2,26.3%,91.9%,85%,66.4%,34%,85.4%,8.13% (active),68.8%,66%,65.9%
NC(=O)[C@@H]1Cc2ccccc2CN1C(=O)c1ccc2c(c1)Cc1ccccc1-2,89.4%,83.2%,103%,108%,91.5%,92.9%,66.9%,64.9%,97.8%,105%
C/C(=N\NC(=O)c1ccc(C(C)(C)C)cc1)c1ccc(O)cc1O,23.7%,25.6%,25.5%,20.9%,3.99% (active),59.3%,27.5%,21.5%,15.3%,7.24% (active)
CN1/C(=C/C=C/c2n(Cc3ccc4ccccc4c3)c(Cl)c(Cl)[n+]2Cc2ccc3ccccc3c2)Oc2ccccc21,-80% (active),-75.4% (active),-10.6% (active),-85.7% (active),-74.5% (active),-81% (active),-81.6% (active),-86.7% (active),-82.6% (active),-80.1% (active)
COc1ccc(/C(C)=C(\c2ccc(Cl)cc2)c2ccc(OCCCN(C)C)cc2)cc1,82.3%,103%,82.2%,101%,40.2%,62.5%,76.7%,47.2%,75.3%,15%
c1ccc(-c2cn3nc(-c4c[nH]c5ccccc45)sc3n2)cc1,87.6%,77.3%,71.4%,73.6%,89.2%,75.5%,61.2%,82.6%,102%,87.1%
